# In a collection of fitness landscapes (doi:10.1016/j.celrep.2020.107928):
# The full ranking holds about 81,000 sequences; the median of “one-hybrid fitness for binding NBS DNA” is about -0.1, and the highest 2% start at about 0.36. The sample as a whole holds a higher share of the highest values than the screen did.
# B1: Caulobacter ParB omega fusion; a variant is named by its letters at X, in order, B8GW30 (parent)
# chain: MESVVVGEPGMSEGRRGLGRGLSALLGEVDAAPAQAPGEQLGGSREAPIEILQRNPDQPRRTFREEDLEDLSNSIREKGVLQPILVRPSPDTAGEYQIVAGERAWRAAQRAGLKTVPIMVRELDDLAVLEIGIIENVQRADLNVLEEALSYKVLMEKFERTQENIAQTIGKSXSHVANXMRLLXLPDEVQSYLVSGELTAXHARAIAAAADPVALAKQIIEGGLSVRETEALARKAPNLSAGKSKGGRPPRVKDTDTQALESDLSSVLGLDVSIDHRGSTGTLTITYATLEQLDDLCNRLTRGI
# Variants of: B1
# Experiment: one-hybrid fitness for binding NBS DNA (the Noc-binding site; scaled: cognate 1, non-cognate 0); higher = stronger binding
# Settings: with NBS DNA site
# How it was run: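 The reporter was HIS3, with the binding site 19 bp from the promoter, in E. coli USO used for bacterial one-hybrid selection of Caulobacter ParB libraries with four specificity codons randomised. Growth was on M9 lacking histidine, with 0.1 mM IPTG and 5 mM 3-AT, for 48 hours at 37°C. Illumina sequencing covered plasmids before and after selection; three replicate libraries were pooled and variants with under 10 reads dropped. A fitness score is the log change in variant-to-wild-type read ratio, rescaled to the cognate and non-cognate references.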
row,Variant,one-hybrid fitness for binding NBS DNA
1,MRMG,≤ 0.2
2,RYVT,0.229
3,RYWT,0.281
4,RYNT,0.514
5,RYRT,0.664
6,RYKT,0.604
7,RYPT,≤ 0.2
8,RYLD,≤ 0.2
9,RYLH,≤ 0.2
10,RYDT,0.204
11,RYYT,0.349
12,RYLT,0.366
13,RYNP,≤ 0.2
14,LHLS,≤ 0.2
15,ILDG,≤ 0.2
16,GDTF,≤ 0.2
17,TMRI,≤ 0.2
18,MQPC,≤ 0.2
19,MRDI,≤ 0.2
20,WQSY,≤ 0.2
21,RYCT,0.372
22,RYFT,≤ 0.2
23,RYAT,0.461
24,RYCC,≤ 0.2
25,RYCG,≤ 0.2

row,Variant,one-hybrid fitness for binding NBS DNA
1,RYAH,≤ 0.2
2,TALL,≤ 0.2
3,HITC,≤ 0.2
4,LYGC,≤ 0.2
5,QTWT,0.543
6,QTWD,≤ 0.2
7,QTYT,0.572
8,QHWD,≤ 0.2
9,NTRT,≤ 0.2
10,QTRT,0.891
11,DTRT,≤ 0.2
12,QHWT,0.375
13,QTWH,≤ 0.2
14,QHWN,≤ 0.2
15,DQMC,≤ 0.2
16,HTHS,≤ 0.2
17,SPAK,≤ 0.2
18,IRFR,≤ 0.2
19,WCIR,≤ 0.2
20,QSWT,0.348
21,QTNP,≤ 0.2
22,QTSC,0.214
23,QCWT,0.461
24,QTND,0.227
25,QTST,0.61

row,Variant,one-hybrid fitness for binding NBS DNA
1,QTSF,≤ 0.2
2,QTNT,0.71
3,QPWT,≤ 0.2
4,QTDT,0.448
5,IHPM,≤ 0.2
6,MVSY,≤ 0.2
7,TTTW,≤ 0.2
8,HGWD,≤ 0.2
9,LSVE,≤ 0.2
10,EWQK,≤ 0.2
11,GLRI,≤ 0.2
12,TRMF,≤ 0.2
13,IGRY,≤ 0.2
14,TPVT,0.375
15,TPVR,0.513
16,TPKQ,≤ 0.2
17,TPVQ,0.763
18,TRSQ,≤ 0.2
19,TCVT,≤ 0.2
20,TSVQ,≤ 0.2
21,TPKT,≤ 0.2
22,TSSQ,0.493
23,TTSQ,≤ 0.2
24,TPKR,0.351
25,TCVR,≤ 0.2

row,Variant,one-hybrid fitness for binding NBS DNA
1,VMCN,≤ 0.2
2,SSHR,0.261
3,WIIS,≤ 0.2
4,QDAC,≤ 0.2
5,YRCS,≤ 0.2
6,QPDL,≤ 0.2
7,QYVG,≤ 0.2
8,RKCC,≤ 0.2
9,HGRR,≤ 0.2
10,EGQR,≤ 0.2
11,QCKA,0.608
12,QMIA,≤ 0.2
13,QHIA,≤ 0.2
14,QALA,≤ 0.2
15,QAKA,0.521
16,QMKA,0.596
17,QMVA,≤ 0.2
18,QHVA,≤ 0.2
19,QAVA,≤ 0.2
20,QHKA,0.597
21,QIKA,0.351
22,QPKA,≤ 0.2
23,NDTL,≤ 0.2
24,YAKI,≤ 0.2
25,LRRN,≤ 0.2

row,Variant,one-hybrid fitness for binding NBS DNA
1,TCKG,≤ 0.2
2,WGAS,≤ 0.2
3,PPRC,≤ 0.2
4,QKPA,≤ 0.2
5,QLLA,≤ 0.2
6,QWKA,≤ 0.2
7,QLVA,≤ 0.2
8,QSVA,≤ 0.2
9,QSKA,0.558
10,QKVA,≤ 0.2
11,QKKA,0.577
12,QLKA,0.466
13,AVKE,≤ 0.2
14,NQRA,≤ 0.2
15,FGAF,≤ 0.2
16,QMKG,0.336
17,QMKR,1.03
18,QMVP,≤ 0.2
19,QMVR,0.424
20,QMVD,≤ 0.2
21,QMKL,0.262
22,TAHS,≤ 0.2
23,IMVC,≤ 0.2
24,HTKM,≤ 0.2
25,KTGG,≤ 0.2

row,Variant,one-hybrid fitness for binding NBS DNA
1,ETHC,≤ 0.2
2,RRQK,0.261
3,RRDR,0.666
4,RRQR,0.765
5,RRLG,0.245
6,RRGF,≤ 0.2
7,RPDR,≤ 0.2
8,RRGQ,0.239
9,RRGR,0.744
10,RRLR,0.702
11,RRQF,0.221
12,RRLQ,0.209
13,SFAS,≤ 0.2
14,HDCG,≤ 0.2
15,DQVR,≤ 0.2
16,KNLL,≤ 0.2
17,DPPY,≤ 0.2
18,PPNW,≤ 0.2
19,ARKC,≤ 0.2
20,HVNI,≤ 0.2
21,HCSE,≤ 0.2
22,RRSM,0.311
23,RRNR,0.813
24,RRSR,0.756
25,RCER,0.245

row,Variant,one-hybrid fitness for binding NBS DNA
1,RRNG,0.343
2,RRRR,0.904
3,RRSF,≤ 0.2
4,RRNE,≤ 0.2
5,RGRR,0.336
6,RRER,0.629
7,RERR,≤ 0.2
8,RPER,≤ 0.2
9,PAQI,≤ 0.2
10,TDSA,≤ 0.2
11,YSRC,≤ 0.2
12,RRCC,0.325
13,RRHF,0.207
14,RRWR,0.732
15,RRWK,0.249
16,RRWG,0.216
17,RRCF,≤ 0.2
18,RRHQ,0.293
19,RRYR,0.728
20,RRCR,0.75
21,RRHR,0.771
22,ETHW,≤ 0.2
23,GAPL,≤ 0.2
24,TTDQ,≤ 0.2
25,QPFL,≤ 0.2

row,Variant,one-hybrid fitness for binding NBS DNA
1,QGKK,≤ 0.2
2,MPVQ,≤ 0.2
3,KLMT,≤ 0.2
4,PRPV,≤ 0.2
5,TLPW,≤ 0.2
6,PPHD,≤ 0.2
7,RYTW,≤ 0.2
8,QCRL,0.401
9,QMRL,0.287
10,QTVL,≤ 0.2
11,DPRL,≤ 0.2
12,QTDL,≤ 0.2
13,QCKL,0.307
14,DCRL,0.405
15,QTRL,0.406
16,QTYL,≤ 0.2
17,QTKL,0.395
18,QPRL,≤ 0.2
19,DIRL,≤ 0.2
20,DKKC,≤ 0.2
